# COUP-TFII inh: blocks human COUP-TFII nuclear receptor; P24468; HEK293T NGFI-A luciferase reporter, luminescence; inhibition, % at 8.6 µM; 0.7% of 370,000 active; AID 686940;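 active = inhibition above a per-plate cutoff, mean inhibition of test wells between control levels plus 3 SD, cut at about 38% in these data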;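 also: cells cotransfected with COUP-TFII expression vector driving the NGFI-A reporter; 0% = median of COUP-TF2 test wells and 100% = reporter-only cells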
# NCOA2 inhibitor: inhibits human steroid receptor coactivator 2. Q15596. HEK293 GAL4-SRC2 luciferase reporter, luminescence. inhibition, % at 9 µM. 0.17% of 370,000 active. AID 651957;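 active = inhibition above the mean inhibition of all tested compounds plus 3 SD, set per campaign, cut at about 52% in these data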;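 also: 0% = DMSO treated cells and 100% = cells given Gossypol at 36 µM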
# LRH-1 inv ag: NR5A2 inverse agonism in reporter assay; O00482; HEK293T StAR-luciferase reporter, LRH-1 transfected, 24 h; inhibition, % at 3.6 µM; 0.13% of 360,000 active;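 active = inhibition above the mean inhibition of all tested compounds plus 3 SD, cut at about 73% in these data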;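 also: 0% = DMSO wells and 100% = reporter-only cells lacking LRH-1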
# NCOA1 inh: human NCOA1 inhibition | AID 588354 | HEK293 GAL4-SRC1 luciferase reporter, luminescence | 0.12% of 360,000 active | Q15788 | inhibition, % at 3.6 µM;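 active = inhibition above the campaign mean plus 3 SD, with each screening campaign given its own cutoff, cut at about 60% in these data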;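 also: 0% = DMSO treated cells and 100% = gossypol at 36 µM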
# GalR3 antagonist: blocks the human galanin receptor 3; HEK293 GalR3-CNG cAMP membrane potential fluorescence; galR3 body fused to GalR1 C-terminus; inhibition, % at 3 µM; 0.44% of 360,000 active; AID 651719; O60755;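 active = inhibition above the screen-wide average plus 3 SD, cut at about 13% in these data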;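 also: forskolin and galanin both at EC90 stimulate the cells; cAMP rise reported by CNG channel membrane potential dye signal; 0% = forskolin plus galanin with DMSO and 100% = forskolin alone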
# SRC3 inh: inhibitors of human steroid receptor coactivator 3 (SRC3); Q9Y6Q9; HEK293 GAL4-SRC3 luciferase reporter, luminescence; inhibition, % at 3.6 µM; 0.17% of 360,000 active; AID 588352;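 active = inhibition above a per-campaign cutoff, the mean of all compounds plus 3 SD, cut at about 60% in these data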;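 also: 0% = DMSO-treated cells and 100% = gossypol-treated cells at 36 µM; higher means less SRC3-driven luciferase light from the GAL4 reporter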
# VP16 Luc counter: inhibits VP16 reporter, flagging COUP-TFII antagonist hits; HEK293 Gal4-VP16 luciferase reporter, luminescence; inhibition, % at 8.5 µM; 25% of 2,500 active; shares compounds with COUP-TFII inh; in the data active = inhibition above about 13%
# NR2F2 inh conf: confirmation of human COUP-TFII (NR2F2) inhibitors | AID 687008 | shares compounds with COUP-TFII inh | HEK293 NGFI-A luciferase reporter, luminescence | 45% of 2,500 active | inhibition, % at 8.5 µM;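 active = mean inhibition over three repeats above a set limit taken from the earlier primary screen, cut at about 38% in these data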;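 also: 100% = cells given the luciferase reporter alone without the COUP-TF2 vector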
# The depositor's hits bear a star; / = no result shown. Only some compounds are listed: those with a hit (about 1.1% of all), similar ones and a draw of the others.
SMILES,COUP-TFII inh,NCOA2 inhibitor,LRH-1 inv ag,NCOA1 inh,GalR3 antagonist,SRC3 inh,VP16 Luc counter,NR2F2 inh conf
CCN(c1ccccc1)S(=O)(=O)c1ccc(C(=O)Nc2cccc(NC(C)=O)c2)cc1,7,1,-8,-14,-9,15,/,/
Cc1ccc(C(=O)O/N=C(\N)c2ccccn2)cc1C,50*,42,-11,-34,-4,-11,-70,-1
Cc1ccc(S(=O)(=O)Nc2ccc3nc(C)sc3c2)cc1,/,/,20,16,/,16,/,/
Cc1ccc(Cl)cc1N1CCN(C(=O)CSc2nnc3n2C(C)(C)Cc2ccccc2-3)CC1,63*,16,13,24,-2,15,9,50*
O=C(Cc1ccc(Cl)cc1)Nc1ccncc1,40*,18,33,6,-6,21,-3,8
O=C(NCC(c1ccco1)N1CCCC1)c1ccc(Cl)c(S(=O)(=O)N2CCc3ccccc32)c1 (stereo unspecified),66*,25,16,21,87*,30,7,50*
Cc1nc(NCCc2ccc(S(N)(=O)=O)cc2)c2c(C)c(C)sc2n1,48*,0,38,7,-9,27,0,17
O=C(c1cccc(Cl)c1)N1CCN(c2ccnc3cc(Cl)ccc23)CC1,49*,/,/,/,/,/,3,23
Cc1ccc(NC(=O)C2CCCN(c3nnc(-n4cccc4)s3)C2)cc1C (stereo unspecified),9,-1,/,/,/,/,/,/
C#CCN1CC(N(C)CCOC(=O)CC2C=CCC2)CS1(=O)=O (stereo unspecified),6,6,/,/,/,/,/,/
COC(=O)C1=C(C)N(Cc2ccc(C(F)(F)F)cc2)C(=NCc2ccc(C(F)(F)F)cc2)NC1c1ccccc1C(F)(F)F (stereo unspecified),-6,-24,/,/,-1,/,/,/
CCN(C[C@H]1[C@@H](c2ccc(C3=CCCC3)cc2)[C@H](CO)N1c1nc(C)c(C)s1)S(=O)(=O)c1ccccc1[N+](=O)[O-],2,-4,/,/,/,/,/,/
CCn1c2ccccc2c2cc(NC(=O)COC(=O)c3cccc(F)c3F)ccc21,-11,2,/,/,/,/,/,/
CCCCCCCCCCOC(=O)Cn1c(COc2ccccc2OC)[n+](C)c2ccccc21,44*,-26,22,15,4,11,4,36
O=C(NCc1cccnc1)/C(=C/c1ccc(-c2cccc(C(F)(F)F)c2)o1)NC(=O)c1ccccc1,11,5,-4,4,5,17,/,/
O=C(c1ccccc1)c1c2c(cc3sc4ccccc4[n+]13)-c1cccc3cccc-2c13,49*,6,72,30,-4,56,10,57*
O=C(Nc1ccc2nc3n(c(=O)c2c1)CCCCC3)c1c(F)ccc([N+](=O)[O-])c1F,43*,71*,4,-156,-5,0,60*,79*
O=C(Nc1nonc1NC(=O)c1cccs1)c1cccs1,49*,14,49,30,-8,30,4,34
Cc1ccc(Cn2cc(CN(C(C)(C)C)S(=O)(=O)c3ccc(F)cc3Br)nn2)cc1,16,28,/,/,/,/,/,/
COc1ccc(-c2cn3c(C)c(C(=O)Nc4ccncc4)sc3n2)cc1,47*,16,-4,3,/,15,-31,7
COc1cc(-c2coc3c(C(=O)NCc4ccc(N(C)C)cc4)cccc23)ccc1O,-6,-20,22,-1,-3,-6,/,/
CN(CC(=O)Nc1ccc(Cl)cc1)C(=O)c1cccc(S(=O)(=O)N2CCN(Cc3ccccc3)CC2)c1,37*,20,11,8,-5,-7,1,5
Cc1c[nH]c2cccc(-c3cc4ccccc4o3)c12,-11,-25,/,/,/,/,/,/
COc1ccc2c(c1)CCCN2C(=O)C1CCCN(S(=O)(=O)c2ccc(C(C)(C)C)cc2)C1 (stereo unspecified),48*,36,/,/,/,/,5,19
O=C(CN(CCc1ccccc1)S(=O)(=O)c1ccc(F)cc1)N1CCOCC1,-10,-34,/,/,/,/,/,/
CCC(=O)OCCNc1cc(Sc2nc3ccccc3s2)c2nonc2c1[N+](=O)[O-],-5,-10,0,-16,-3,-5,/,/
